DT40 TDP1 CPT: growth inhibition of DT40 Tdp1-/-;hTDP1 cells with camptothecin (screen for TDP1 inhibitors) | chicken DT40 Tdp1-/-;hTDP1 cells + 20 nM CPT, ATP luminescence, 48 h | Potency, µM (titrated, usually from 46.2 µM), usual class: inhibitors | actives 12% (n = 420,000); also: nearly all actives have a fitted effect of over 55% in size
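Chicken DT40 Tdp1-/- cells complemented with human TDP1, 400 cells/well, exposed to compounds plus 20 nM camptothecin for at least 48 h at 37 C; viability read as ATP content by CellTiter-Glo luminescence.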
DT40 TDP1 no CPT: qHTS for Inhibitors of human tyrosyl-DNA phosphodiesterase 1 (TDP1): qHTS in cells in absence of CPT; AID 686978, 2013; Potency, µM (series often up to 46.2 µM), hits mostly inhibitors; actives 15% (n = 420,000); DT40 Tdp1-/- hTDP1 cells, no CPT, ATP luminescence, 48 h; also: nearly all actives have a fitted effect of over 55% in size
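Stably hTDP1-transfected Tdp1-null chicken DT40 cells were treated with library compounds minus camptothecin and grown for at least 48 hr at 37 °C, after which cellular ATP was quantified by luminescence.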
Gal4-VP16 FLuc: counter-screen for ROR gamma inhibitors: Gal4-VP16 reporter; Potency, µM (top dose mostly 53.6 µM), most hits filed as inhibitors; AID 2546; Drosophila S2 Gal4-VP16 UAS-luciferase, luminescence, 20 h; actives 3.5% (n = 310,000);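 also: Gal4-VP16 expression switched on by copper sulfate through the metallothionein promoter; nearly all actives have a fitted effect of over 50% in size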
ELG1 repair inh: ELG1-dependent DNA repair inhibition; HEK293T ELG1-luciferase reporter, luminescence, 16 h; DNA damage induced by 5-fluorouridine; Potency, µM (doses to about 46.1 µM), usual class: inhibitors; actives 2.3% (n = 330,000); also: nearly all actives have a fitted effect of over 55% in size
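Luminescence from the luciferase reporter, measured 30 min after ONE-Glo reagent at room temperature, was the read-out. Beforehand, 2,000 cells per well were exposed for 16 hr at 37 °C to 5-fluorouridine together with compound or vehicle.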
IL1B secr inh: blocks inflammasome-driven IL-1 beta release; activity change, % at 57.5 µM; THP-1 LPS/ATP IL-1B secretion, AlphaLISA, 16 h; stronger effect = lower value; actives 4.7% (n = 360,000); in the data active = activity change below about -50%; inconclusive = mostly about -30% to -49%
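THP-1 cells pretreated 1 hr with compounds (up to 57.5 uM final), then stimulated with LPS (250 ng/mL final) plus ATP (1.25 mM final); secreted IL-1B measured by AlphaLISA after 16 hr, decreased signal indicating inhibition.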
RORg inh: blocks mouse ROR gamma transcriptional activity. P51450. Drosophila S2 Gal4-RORgamma UAS-luciferase reporter, 20 h. Potency, µM (highest dose often 53.6 µM), usual class: inhibitors. actives 5.4% (n = 310,000); also: nearly all actives have a fitted effect of over 60% in size
Target sequence (P51450 whole entry, looked up, the tested form may be a part): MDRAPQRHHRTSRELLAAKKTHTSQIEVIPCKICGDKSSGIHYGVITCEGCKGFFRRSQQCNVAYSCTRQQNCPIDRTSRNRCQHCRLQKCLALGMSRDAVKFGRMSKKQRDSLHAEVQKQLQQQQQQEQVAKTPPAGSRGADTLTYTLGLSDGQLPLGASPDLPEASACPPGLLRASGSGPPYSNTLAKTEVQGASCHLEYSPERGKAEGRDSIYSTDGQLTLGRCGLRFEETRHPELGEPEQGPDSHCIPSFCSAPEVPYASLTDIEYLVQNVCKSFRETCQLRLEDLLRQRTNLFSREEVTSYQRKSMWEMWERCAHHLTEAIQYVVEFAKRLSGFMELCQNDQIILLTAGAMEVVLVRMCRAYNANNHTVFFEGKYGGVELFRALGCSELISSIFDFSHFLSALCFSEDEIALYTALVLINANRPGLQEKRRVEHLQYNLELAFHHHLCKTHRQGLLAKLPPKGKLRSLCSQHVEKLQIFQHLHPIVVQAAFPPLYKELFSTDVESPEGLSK
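Read-out: Photinus luciferase luminescence; inhibitors lower reporter signal. Insect Schneider cells with Gal4-ROR gamma fusion under metallothionein promoter, UAS reporter; 700 uM final copper sulfate induction, 20 hr, ambient temperature.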
Each line names hits and unclear results; the compound was inactive in the other large screens. Hits are enriched below; roughly 21% of the tested compounds scored in any of these assays. Unless noted, calls follow the shape of the dose curve; as a rule, active = well fitted curve in the direction sought with a large enough effect; inconclusive = small, poorly fitted or top-dose-only effect, or another doubt; inactive = no such curve, though single readings can be large; an effect the other way counts as inactive or inconclusive.

O=C(Nc1ccc(Br)cc1)N1CCC(CN2CCCC2)CC1	DT40 TDP1 CPT inconclusive (no result: Gal4-VP16 FLuc, ELG1 repair inh, IL1B secr inh, RORg inh)
O=[N+]([O-])c1ccc(/C=N/Nc2nc(-c3ccccc3)c3cc(Br)ccc3n2)o1	DT40 TDP1 CPT 16µM, DT40 TDP1 no CPT 21µM
CC(C)c1ccc(C2N3CC4(C)CN2CC(c2ccccc2)(C3)C4=O)cc1 (stereo unspecified)	DT40 TDP1 CPT inconclusive, DT40 TDP1 no CPT 18µM (no result: Gal4-VP16 FLuc, ELG1 repair inh, IL1B secr inh, RORg inh)
COc1cccc(CNc2ccc([N+](=O)[O-])c(NCC(=O)O)n2)c1	none
CCOC(=O)C1CCN(C(=O)Cn2ncc3c4ccccc4n(Cc4ccccc4)c3c2=O)CC1	DT40 TDP1 CPT 8.2µM, DT40 TDP1 no CPT 7.31µM (no result: Gal4-VP16 FLuc, ELG1 repair inh, IL1B secr inh, RORg inh)
CCS(=O)(=O)Nc1cc(C(=O)N2CCCN(C=O)CC2)c2c(c1)nc(-c1ccccc1)n2C	none (no result: Gal4-VP16 FLuc, ELG1 repair inh, IL1B secr inh, RORg inh)
COc1ccc(CCN(Cc2cccs2)S(=O)(=O)c2ccc(-n3cnnn3)cc2)cc1OC	DT40 TDP1 CPT 11.6µM, DT40 TDP1 no CPT inconclusive, ELG1 repair inh 16.4µM
Cc1cc(C)nc(NS(=O)(=O)c2ccc(NC(=O)c3ccccc3O)cc2)n1	none (no result: Gal4-VP16 FLuc, ELG1 repair inh, IL1B secr inh, RORg inh)
CCC(C)(C)C1CCC2(CC1)NC(=S)N(c1ccccc1)N2 (stereo unspecified)	Gal4-VP16 FLuc inconclusive, ELG1 repair inh 8.2µM, RORg inh inconclusive
CC(C)c1nc(C(=O)N2CCCC(N3CCN(c4cccc(Cl)c4)CC3)C2)cs1 (stereo unspecified)	DT40 TDP1 CPT inconclusive, DT40 TDP1 no CPT inconclusive, ELG1 repair inh inconclusive (no result: Gal4-VP16 FLuc, RORg inh)
C=CCN(c1ccc(OC)cc1)S(=O)(=O)c1ccc(Cl)c(C(=O)OCC(=O)NC2CC2)c1	DT40 TDP1 no CPT inconclusive
CN1NC(c2ccccc2)NN(C)C1=O	DT40 TDP1 CPT 18µM (no result: Gal4-VP16 FLuc, ELG1 repair inh, RORg inh)
CC(C)c1ccc(N=C2NN=C(c3cccs3)CS2)cc1	DT40 TDP1 CPT inconclusive, DT40 TDP1 no CPT inconclusive, Gal4-VP16 FLuc inconclusive, ELG1 repair inh inconclusive, RORg inh 13µM
COc1ccc(CN(CC2CCCO2)C(=O)CN2C(=O)C(C)Oc3ccc(C)cc32)cc1OC (stereo unspecified)	DT40 TDP1 CPT inconclusive, DT40 TDP1 no CPT 18.4µM, ELG1 repair inh 8.2µM, RORg inh inconclusive
O=C1CCCN1CCCNc1nc2c(S(=O)(=O)c3ccccc3)nnn2c2ccc(Cl)cc12	DT40 TDP1 CPT 21µM, DT40 TDP1 no CPT inconclusive, IL1B secr inh inconclusive
CC1CC(C)(C)NC2(CCCC2)N1 (stereo unspecified)	none (no result: Gal4-VP16 FLuc, ELG1 repair inh, RORg inh)
Cc1cc2cc(CNC(=S)NCc3ccccc3)ccc2n1C	Gal4-VP16 FLuc inconclusive, RORg inh 18µM
N#Cc1ccccc1/C=N/Nc1nc(-c2ccccc2)c2cc(Br)ccc2n1	DT40 TDP1 CPT inconclusive, DT40 TDP1 no CPT inconclusive, ELG1 repair inh inconclusive, IL1B secr inh inconclusive, RORg inh 11µM
Cc1ccc(-c2nc3ncccn3c2N)cc1	DT40 TDP1 CPT inconclusive (no result: Gal4-VP16 FLuc, ELG1 repair inh, RORg inh)
CC1(C)Cc2c(sc3c2c(=N)n(Cc2ccco2)c(=O)n3CC(=O)Nc2ccccc2)CO1	DT40 TDP1 CPT inconclusive, DT40 TDP1 no CPT inconclusive, ELG1 repair inh 9.2µM, IL1B secr inh -51
CCc1ccc(NC(=O)CSc2nc(=O)n(CCN(C)C)c3c2CCCC3)cc1	DT40 TDP1 CPT inconclusive, DT40 TDP1 no CPT inconclusive (no result: Gal4-VP16 FLuc, RORg inh)
CCC1(c2ccc(F)cc2)NC(=O)N(CC(=O)N2CCc3ccccc32)C1=O (stereo unspecified)	DT40 TDP1 CPT inconclusive, DT40 TDP1 no CPT inconclusive (no result: Gal4-VP16 FLuc, RORg inh)
O=C(NC(Nc1ncc(S(=O)(=O)c2ccc([N+](=O)[O-])cc2)s1)(C(F)(F)F)C(F)(F)F)c1ccc(Cl)cc1	DT40 TDP1 CPT inconclusive, DT40 TDP1 no CPT 15µM, Gal4-VP16 FLuc 11µM, ELG1 repair inh inconclusive, IL1B secr inh -76, RORg inh inconclusive
CCCCC1(C)Cc2ccccc2C(=S)N1 (stereo unspecified)	DT40 TDP1 CPT 23.1µM, DT40 TDP1 no CPT inconclusive, Gal4-VP16 FLuc 5.62µM, RORg inh 1µM
CC(C)CO/N=C1/C[C@@H](O)[C@@H](O)[C@@H]2[C@@H]3C(=O)N(Cc4ccccc4)C(=O)[C@H]3CC[C@H]12	none (no result: DT40 TDP1 CPT, DT40 TDP1 no CPT, ELG1 repair inh, IL1B secr inh)
CC(=O)Nc1cccc(NC(=S)Nc2cccc(Cl)c2Cl)c1	none
COc1cccc(C(=O)C2CCCN(Cc3cccc(OCCO)c3)C2)c1 (stereo unspecified)	none

Compound activity from PubChem.
